Compounds without any hit were thinned out: in the full panel of roughly 83,000, 20% have a hit.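 How to read the values: 0–100, growth inhibition (40 = 60% inhibited); 0, no net growth; -100 to 0, cell death (-40 = 40% of starting cells died; -100 = all dead).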 A number with no mark means an inactive call. Activity calls are given as the source filed them. Rule for the calls: active = growth percent below 10; inactive = the rest.

Test systems include NCI-H23 lung; NCI-H226 lung; NCI-H322M lung; HOP-62 NSCLC; NCI-H460 lung; HOP-92 NSCLC; NCI-H522 lung; A549/ATCC NSCLC; 786-0 renal; DU-145 prostate; K-562 leukemia; MALME-3M melanoma; MDA-MB-231 breast; RXF 393 renal; SF-268 CNS; SF-295 CNS; SF-539 CNS; UACC-257 melanoma; M14 melanoma.
Assay in all cases: NCI-60 one-dose screen, 48 h (100 = growth as untreated, 0 = no growth, -100 = all killed)
What all share (conditions): 10 µM unless noted

On to `COc1cc(/C=C/C(=O)c2cccc(-n3cc(-c4ccccc4)[nH]c3=O)c2)cc(OC)c1OC`, for which the growth with NCI-H23 lung was -27.4% (active); in the assay on NCI-H226 lung it was 24.9%; in the assay with NCI-H322M lung, 33%; with HOP-62 NSCLC, 7.01% (active); in the assay on NCI-H460 lung, -68.5% (active); in the assay with HOP-92 NSCLC, 24.3%. Further, the growth was -64.5% (active) with NCI-H522 lung; 27.1% in the assay on A549/ATCC NSCLC; -63.4% (active) in the assay on 786-0 renal; 7.58% (active) in the assay with DU-145 prostate; 5.48% (active) with K-562 leukemia; 2.69% (active) in the assay with MALME-3M melanoma. Moreover, the growth was 5.03% (active) with MDA-MB-231 breast; -69.7% (active) with RXF 393 renal; 17.7% in the assay with SF-268 CNS; 51% with SF-295 CNS; -88.8% (active) in the assay on SF-539 CNS; -13.2% (active) with UACC-257 melanoma.
For `O=C(NCCN1CCC(O)CC1)c1cc2c(o1)C(=O)c1ccccc1C2=O`, the growth with NCI-H23 lung was -50.9% (active); in the assay on NCI-H226 lung, -77.5% (active); in the assay with NCI-H322M lung, -98.6% (active); in the assay on HOP-62 NSCLC it was -66.6% (active); in the assay with NCI-H460 lung it was -75.9% (active); in the assay with HOP-92 NSCLC, -67.4% (active). For the same compound, the growth is -56.3% (active) in the assay with NCI-H522 lung; -57.7% (active) with A549/ATCC NSCLC; -78.3% (active) with 786-0 renal; -97.6% (active) with DU-145 prostate; 2.8% (active) in the assay on K-562 leukemia; -99.2% (active) in the assay on MALME-3M melanoma. In addition, the growth was -24.6% (active) with MDA-MB-231 breast; -99% (active) with RXF 393 renal; -54.8% (active) in the assay with SF-268 CNS; -96.2% (active) with SF-295 CNS; -97.5% (active) in the assay with SF-539 CNS; -86.9% (active) in the assay with UACC-257 melanoma. The growth in the assay on M14 melanoma was -85.3% (active).
On to `CCN(CC)N=Nc1nn(C(=O)Nc2ccc(Cc3ccccc3)cc2)c2ccc(Cl)cc12`, for which the growth in the assay on NCI-H23 lung is 90.4%; in the assay with NCI-H226 lung, 84%; in the assay on NCI-H322M lung, 82.5%; with HOP-62 NSCLC, 86.9%; in the assay with NCI-H460 lung, 25.7%; in the assay with HOP-92 NSCLC it was 102%. The growth was 67.3% in the assay with NCI-H522 lung; 67.7% in the assay with A549/ATCC NSCLC; 59.5% in the assay on 786-0 renal; 70.5% in the assay on DU-145 prostate; 22.3% in the assay on K-562 leukemia; 139% with MALME-3M melanoma. For the same compound, the growth in the assay with MDA-MB-231 breast was 102%; with RXF 393 renal, 116%; with SF-268 CNS, 76%; in the assay with SF-295 CNS it was 8.57% (active); in the assay on SF-539 CNS, 77.7%; in the assay with UACC-257 melanoma, 55.5%. In addition, the growth in the assay on M14 melanoma is 22%.
With `Clc1cnc(Nc2ccc(OCCN3CCCC3)cc2)nc1NCc1ccco1`, the growth with NCI-H23 lung is 10.2%; in the assay with NCI-H226 lung, -9.35% (active); in the assay on NCI-H322M lung, 19.9%; in the assay on HOP-62 NSCLC, 11.7%; in the assay with NCI-H460 lung it was 3.25% (active); in the assay on HOP-92 NSCLC it was 5.42% (active). Also, the growth with NCI-H522 lung was 55.2%; in the assay on A549/ATCC NSCLC it was 11.3%; with 786-0 renal, 23.7%; in the assay on DU-145 prostate, 17.5%; in the assay on K-562 leukemia it was 16.4%; with MALME-3M melanoma, 26.1%. For the same compound, the growth with MDA-MB-231 breast was -5.14% (active); with RXF 393 renal, -37.7% (active); in the assay on SF-268 CNS, 21.1%; in the assay on SF-295 CNS, 31.2%; in the assay with SF-539 CNS, -14.2% (active); in the assay with UACC-257 melanoma, 49.1%. The growth in the assay with M14 melanoma was 35.1%.
In the case of `CCN(CC)CC(=O)Nc1cccc(C(=O)OC(C)C)c1`, the growth was 92.1% in the assay with NCI-H23 lung; 96.5% in the assay on NCI-H226 lung; 96.8% in the assay on NCI-H322M lung; 92.2% in the assay on HOP-62 NSCLC; 112% in the assay with NCI-H460 lung; 82% in the assay on HOP-92 NSCLC. In addition, the growth with NCI-H522 lung was 66.3%; with A549/ATCC NSCLC it was 93.7%; in the assay on 786-0 renal it was 79.8%; in the assay on DU-145 prostate it was 109%; in the assay with K-562 leukemia, 102%; in the assay with MALME-3M melanoma it was 99.5%. Besides, the growth with MDA-MB-231 breast was 112%; in the assay with RXF 393 renal it was 112%; with SF-268 CNS it was 105%; in the assay with SF-295 CNS, 95%; in the assay on SF-539 CNS, 100%; in the assay with UACC-257 melanoma, 106%. Also, in the assay with M14 melanoma, the growth was 79.6%.
On to `COC(=O)c1ccc2oc(NC(=O)c3ccc(N4CCOCC4)c([N+](=O)[O-])c3)nc2c1`, for which the growth is 93% with NCI-H23 lung; 90.5% with NCI-H226 lung; 92.6% with NCI-H322M lung; 82.3% in the assay with HOP-62 NSCLC; 105% with NCI-H460 lung; 84.9% in the assay on HOP-92 NSCLC. Also, the growth in the assay with NCI-H522 lung is 91%; with A549/ATCC NSCLC, 98.7%; with 786-0 renal, 108%; in the assay with DU-145 prostate, 102%; in the assay with K-562 leukemia it was 84.6%; in the assay with MALME-3M melanoma it was 90.5%. For the same compound, the growth in the assay on MDA-MB-231 breast is 100%; in the assay with RXF 393 renal, 119%; in the assay with SF-268 CNS, 97.4%; in the assay on SF-295 CNS it was 97.7%; with SF-539 CNS it was 89.6%; with UACC-257 melanoma, 97.9%. Also, in the assay on M14 melanoma, the growth was 98.8%.
In the case of `O=C1C2=C(CCN(Cc3ccccc3)C2)N2CCN=C2N1Cc1ccc(F)cc1F`, the growth in the assay on NCI-H23 lung was 32.2%; in the assay on NCI-H226 lung it was 29%; in the assay on NCI-H322M lung, 45.4%; in the assay with HOP-62 NSCLC, 33.6%; in the assay with NCI-H460 lung, 15.5%; with HOP-92 NSCLC, 41.9%. Further, the growth with NCI-H522 lung is 24.2%; in the assay with A549/ATCC NSCLC, 26.7%; in the assay on 786-0 renal, 55.2%; in the assay with DU-145 prostate, 32.6%; in the assay on K-562 leukemia, 33.1%; in the assay with MALME-3M melanoma it was 41.5%. The growth with MDA-MB-231 breast is 20.4%; with RXF 393 renal, 55%; in the assay on SF-268 CNS, 40.2%; with SF-295 CNS, 5.35% (active); in the assay on SF-539 CNS, 40.1%; in the assay on UACC-257 melanoma, 13.6%. The growth with M14 melanoma was 35.9%.
Regarding `O=c1ccn(C2OC(F)(CO)C(O)C2F)c(=O)[nH]1` (stereo not given), the growth with NCI-H23 lung was 100%; in the assay with NCI-H226 lung it was 102%; in the assay with NCI-H322M lung it was 113%; in the assay on HOP-62 NSCLC, 82.7%; with NCI-H460 lung, 107%; with HOP-92 NSCLC it was 98.1%. Besides, the growth with NCI-H522 lung is 75%; with A549/ATCC NSCLC, 104%; in the assay on 786-0 renal, 96%; in the assay on DU-145 prostate, 110%; with K-562 leukemia, 112%; with MALME-3M melanoma it was 110%. Moreover, the growth in the assay on MDA-MB-231 breast was 114%; with RXF 393 renal, 141%; with SF-268 CNS, 100%; in the assay with SF-295 CNS, 98.3%; in the assay on SF-539 CNS, 100%; with UACC-257 melanoma it was 95.1%. For the same compound, the growth in the assay on M14 melanoma was 95.3%.
Take `CC(C)OC(=O)OCOP(=O)(OCOC(=O)OC(C)C)C1CCCN(O)C1=O` (stereo not given): the growth with NCI-H23 lung was 69.6%; with NCI-H226 lung it was 56.1%; in the assay with NCI-H322M lung it was 32.8%; with HOP-62 NSCLC, 13.3%; with NCI-H460 lung it was 17%; in the assay with HOP-92 NSCLC it was 41.7%. Besides, the growth in the assay on NCI-H522 lung is -6.81% (active); with A549/ATCC NSCLC, 22.1%; with 786-0 renal it was 17.6%; with DU-145 prostate, 52.5%; in the assay with K-562 leukemia it was 30.3%; in the assay on MALME-3M melanoma, 41.1%. The growth in the assay on MDA-MB-231 breast is 21.8%; in the assay on RXF 393 renal, 8.56% (active); in the assay with SF-268 CNS, 26.5%; in the assay on SF-295 CNS, 62.8%; with SF-539 CNS, 75.5%; with UACC-257 melanoma, 55.2%. Moreover, in the assay on M14 melanoma, the growth is 44.4%.

For the origin of these results see PubChem BioAssay (NCI).
